FGF22 binding: binders of human FGF22 protein, primary screen, FGF22 synaptogenesis inhibitor project, biophysical, thermal shift, single point. 340,000 compounds, 1.5% hits. AID 651658, 2012. Fibroblast growth factor 22 (Homo sapiens), Q9HCT0. recombinant FGF22 thermal shift, SYPRO orange fluorescence; percent of sucrose octasulfate shift, DMSO zero. activity (Tm shift, normalised), % at 9.99 µM;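 active = mean Tm shift, scaled 0 neutral to 100 positive control, at about 1.3% or above, every replicate too, limit read from the data; inconclusive = no clear call, values can overlap the other calls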
AF4-AF9 inh: inhibitors of AF4 peptide binding to AF9, primary screen, biochemical, AlphaScreen, biotin-AF4 peptide, FLAG-AF9, single point. inhibition, % at 10 µM. Protein AF-9 (Homo sapiens), P42568. 350,000 compounds, 0.47% hits;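 active = every replicate reaching a set inhibition limit, whatever the replicate mean, cut at about 25% in these data; inconclusive = mean inhibition reaches that limit but some replicates miss it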
Target sequence (P42568 whole entry, looked up): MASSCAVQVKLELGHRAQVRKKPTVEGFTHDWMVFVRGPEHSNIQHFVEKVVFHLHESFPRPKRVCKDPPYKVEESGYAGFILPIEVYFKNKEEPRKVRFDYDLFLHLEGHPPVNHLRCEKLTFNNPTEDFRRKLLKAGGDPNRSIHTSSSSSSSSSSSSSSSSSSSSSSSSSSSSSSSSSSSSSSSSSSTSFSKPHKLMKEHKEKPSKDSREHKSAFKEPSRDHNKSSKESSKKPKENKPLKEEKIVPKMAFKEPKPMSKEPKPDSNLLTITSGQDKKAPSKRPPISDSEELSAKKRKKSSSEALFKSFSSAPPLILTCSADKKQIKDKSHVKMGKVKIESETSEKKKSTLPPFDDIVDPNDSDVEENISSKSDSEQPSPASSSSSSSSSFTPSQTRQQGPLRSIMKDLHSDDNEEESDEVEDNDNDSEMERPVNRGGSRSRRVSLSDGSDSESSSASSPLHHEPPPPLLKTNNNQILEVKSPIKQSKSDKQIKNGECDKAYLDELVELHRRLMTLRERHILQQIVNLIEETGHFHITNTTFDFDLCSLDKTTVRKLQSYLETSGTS
Wnt act: Wnt/beta-catenin pathway activators, primary screen, cell-based, plate reader, single point; AID 743398, 2014; Wnt/beta-catenin reporter cell assay, activator; activation, % at 9.35 µM; 300,000 compounds, 1.2% hits; in the data active = activation above about 30%, passing the limit was not always enough; inconclusive = no clear call, values can overlap the other calls
MITF act: activators of MITF-driven TRPM1 promoter reporter, primary screen, cell-based, SK-MEL-5, luciferase, single point | activation, % at 12.5 µM | 300,000 compounds, 0.75% hits | SK-MEL-5 TRPM1-promoter luciferase, 24 h; % of positive control, neutral wells = 0;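 active = mean activation of at least 80% with every replicate also reaching 80%; inconclusive = mean reaches 80% but some replicate falls short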
esBAF inh: Bmi1 luciferase reporter increase in mESCs, primary screen, esBAF inhibitor project, mouse ES cells, Bmi1 luciferase knock-in, single point | 24 h; 100% = twice the neutral-well signal | reporter increase, % at 12.5 µM | 350,000 compounds, 2% hits | AID 602393, 2012; in the data active = activation above about 40%; inconclusive = no clear call, values can overlap the other calls;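 also: a rise in the Bmi1 reporter signal indicates esBAF inhibition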
SMARCA2 act: SMARCA2 (BRM) function activators, primary screen, cell-based, luminescence, high throughput; MG213 cells, MMTV-luciferase reporter, dexamethasone, overnight; AID 652017, 2013; activation, % at 9.1 µM; 370,000 compounds, 1% hits; in the data active = activation above about 7.8%
SMARCA2 act conf: SMARCA2 (BRM) function activators, confirmation, cell-based, luminescence, triplicate | activation, % at 9.1 µM | shares compounds with SMARCA2 act | 3,500 compounds, 30% hits | MG213 cells, MMTV-luciferase with dexamethasone, overnight; MG213 cells expressing E1A, Rb sequestered; DMSO wells 0%, reference activator 100% | AID 652260, 2013;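 active = activation above its plate's cutoff, the mean activation of tested wells plus 3 SD, cut at about 7.9% in these data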
GAL4-VP16 Luc: GAL4-VP16 luciferase reporter activation, counter-screen for SMARCA2 (BRM) activator project, cell-based, pG5luc, luminescence, high throughput; shares compounds with SMARCA2 act; HEK293 GAL4-VP16 pG5luc reporter; scaled: DMSO wells 0%, SAHA wells 100%; activation, % at 9.1 µM; 3,500 compounds, 41% hits; AID 686939, 2013;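 active = activation above the solvent-only control well mean plus 3 SD, averaged across control plates, cut at about 5.2% in these data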
Large screens that a line does not name were inactive (follow-up assays come after a bar, where shown). Rows were chosen to be rich in hits. Some 4.3% of all compounds tested hit in one or more screens of this group.

CCCCNC(=O)c1cc2c(=O)n3cccc(C)c3nc2n(Cc2ccncc2)c1=N	SMARCA2 act 9.7 (no result: FGF22 binding, AF4-AF9 inh) | SMARCA2 act conf 13 | GAL4-VP16 Luc inactive
Cc1ccccc1NC(=O)C1CCCN1S(=O)(=O)c1cccc2cccnc12 (stereo not drawn)	none (no result: FGF22 binding, AF4-AF9 inh, Wnt act, SMARCA2 act)
O[C@H](COc1ccccc1)CN1CCC(C(O)(c2ccccc2)c2ccccc2)CC1	none (no result: FGF22 binding, AF4-AF9 inh, Wnt act, MITF act, esBAF inh)
C[C@@H]1CCCCO[C@H](CN(C)C(=O)C2CCCCC2)[C@@H](C)CN([C@@H](C)CO)C(=O)c2cc(NS(C)(=O)=O)ccc2O1	none (no result: Wnt act, MITF act, SMARCA2 act)
CC(=O)Nc1ccc2sn(-c3ccccc3)c(=O)c2c1	SMARCA2 act 17 (no result: MITF act) | SMARCA2 act conf 8.8 | GAL4-VP16 Luc inactive
CN(C)c1cccc(C(=O)Nc2nc3ccccc3[nH]2)c1	none
C=CCNc1ncnc2c1cnn2-c1ccc(Cl)cc1	Wnt act inconclusive, SMARCA2 act 11.7 (no result: MITF act) | SMARCA2 act conf 8.3 | GAL4-VP16 Luc 11.5
O=C(O)c1ccc(C[n+]2c(-c3ccccc3)csc2Nc2ccccc2)cc1	SMARCA2 act 10.2 (no result: FGF22 binding, AF4-AF9 inh) | SMARCA2 act conf inactive | GAL4-VP16 Luc inactive
O=C(C1CCOCC1)N1CC(=O)N2[C@@H](CO)[C@@H](c3ccc(C#Cc4cccc(F)c4)cc3)[C@@H]2C1	none (no result: Wnt act, MITF act, esBAF inh, SMARCA2 act)
NC(=O)NC(=O)Nc1ccccc1Cl	none (no result: FGF22 binding, AF4-AF9 inh, MITF act)
C(=NN=C(NN=Cc1cccs1)NN=Cc1cccs1)c1cccs1	FGF22 binding 43.1, SMARCA2 act 12.1 | SMARCA2 act conf inactive | GAL4-VP16 Luc inactive
COC(=O)Nc1ccc(OCc2ccccc2)cc1	esBAF inh inconclusive, SMARCA2 act 14 (no result: FGF22 binding) | SMARCA2 act conf 18 | GAL4-VP16 Luc inactive
Cc1cc(C)nc(NC(=O)/C=C/c2ccc3c(c2)OCO3)c1	Wnt act 44, MITF act 115, esBAF inh 48, SMARCA2 act 11 (no result: FGF22 binding, AF4-AF9 inh) | SMARCA2 act conf 9.9 | GAL4-VP16 Luc 8.4
COc1cccc(C(=O)NC(=O)Nc2cc(C)on2)c1	MITF act 105, esBAF inh 56, SMARCA2 act 8.4 | SMARCA2 act conf inactive | GAL4-VP16 Luc 8.7
C[C@H](CO)N1C[C@H](C)[C@H](CN(C)C(=O)c2ccncc2)OCCCC[C@H](C)Oc2ccc(NC(=O)Cc3ccccc3)cc2C1=O	none (no result: Wnt act, MITF act, SMARCA2 act)
COC(CNC(=O)c1cccnc1)OC	none (no result: esBAF inh)
O=C(C[C@H]1CC[C@@H](NS(=O)(=O)c2ccccc2)[C@H](CO)O1)NCc1ccc(Cl)c(Cl)c1	none (no result: Wnt act, MITF act, SMARCA2 act)
F[B-](F)(F)COCc1ccccc1C#Cc1ccccc1	SMARCA2 act 18 (no result: MITF act, esBAF inh) | SMARCA2 act conf 17 | GAL4-VP16 Luc inactive
O=C(NNC(=O)c1csc(-c2cccnc2)n1)c1ccccc1	none
CC(=O)N1[C@@H]2c3cccc(=O)n3C[C@@H]2[C@@H](CO)[C@@H]1C(=O)N1CCc2ccccc2C1	none (no result: FGF22 binding, Wnt act, MITF act, esBAF inh, SMARCA2 act)
O=C(CSc1ncn[nH]1)c1ccc2c(c1)OCO2	SMARCA2 act 8.6 (no result: FGF22 binding, AF4-AF9 inh, Wnt act) | SMARCA2 act conf inactive | GAL4-VP16 Luc inactive
CC(=O)N1CC(=O)N2[C@H](C1)[C@H](c1ccc(-c3cccc(C(=O)N(C)C)c3)cc1)[C@@H]2CO	none (no result: FGF22 binding, Wnt act, MITF act, esBAF inh, SMARCA2 act)
CCOC(=O)CCCCC(=O)c1[nH]c(=O)[nH]c1C[n+]1ccc(C)cc1	none
Clc1ccc(-n2ncc3c(NCc4ccccn4)ncnc32)cc1	esBAF inh 67.9, SMARCA2 act 11.5 (no result: FGF22 binding, AF4-AF9 inh) | SMARCA2 act conf 11.3 | GAL4-VP16 Luc 6.0
CC(C)CC#Cc1cnc2c(c1)C(=O)N([C@H](C)CO)C[C@@H](C)[C@@H](CN(C)Cc1ccccc1)O2	none (no result: Wnt act, MITF act, esBAF inh, SMARCA2 act)
CCOC(=O)C1(C(F)(F)F)N=C(C(F)(F)F)Nc2ccccc21 (stereo not drawn)	SMARCA2 act 9.8 | SMARCA2 act conf inactive | GAL4-VP16 Luc inactive
CC(=O)N1CCN(C2=Nc3ccccc3Sc3ccccc32)CC1	none (no result: FGF22 binding, AF4-AF9 inh, Wnt act, MITF act, esBAF inh)
